Screening data: PubChem BioAssay, National Center for Advancing Translational Sciences (NCATS)
An excerpt weighted towards active compounds, which were near 12% of everything screened.
JMJD2A Tudor: JMJD2A Tudor domain (human) inhibition; Potency, µM (doses to about 114 µM), without a hit: at the highest dose activity change, negative = inhibition, usual class: inhibitors; O75164; AlphaScreen JMJD2A-Tudor / H3K4me3 peptide binding; AID 504339; 390,000 compounds, 4.4% hits; note: % is set by controls: 0 for no effect and ±100 for the full control effect; nearly all actives have a fitted effect of over 50% in size
BAZ2B inh: BAZ2B (human) inhibition. 360,000 compounds, 4.4% hits. AlphaScreen BAZ2B-H3K14Ac peptide displacement. Potency, µM (top dose mostly 114 µM), inactives show at the highest dose activity change, negative = inhibition, usual class: inhibitors; note: % is set by controls: 0 for no effect and ±100 for the full control effect; nearly all actives have a fitted effect of over 60% in size
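Multi-concentration screen (max 110 uM) measuring displacement of acetylated histone H3 peptide from BAZ2B by AlphaScreen, using 50 nM protein, 50 nM peptide and 10 ug/mL streptavidin donor plus Ni-chelate acceptor beads.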
G9a inh: inhibitors of human histone lysine methyltransferase G9a. 350,000 compounds, 8.8% hits. Potency, µM (top dose mostly 102 µM), for inactives: at the highest dose activity, negative = inhibition, actives largely listed as inhibitors. G9a H3K9 monomethylation, AlphaScreen, 2 h. Q96KQ7. AID 504332; note: % is set by controls: 0 for no effect and ±100 for the full control effect; nearly all actives have a fitted effect of over 75% in size
Target sequence (Q96KQ7 913-1193 limits assumed): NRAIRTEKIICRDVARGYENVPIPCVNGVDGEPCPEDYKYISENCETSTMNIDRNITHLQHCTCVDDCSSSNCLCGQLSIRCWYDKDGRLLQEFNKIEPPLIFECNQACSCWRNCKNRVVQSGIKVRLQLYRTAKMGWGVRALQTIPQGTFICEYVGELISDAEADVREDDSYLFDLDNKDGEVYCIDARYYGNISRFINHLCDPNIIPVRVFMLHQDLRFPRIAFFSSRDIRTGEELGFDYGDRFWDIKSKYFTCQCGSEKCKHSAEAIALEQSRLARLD
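Signal arises when biotinylated H3K9 peptide, once monomethylated, bridges streptavidin donor and antibody-captured acceptor beads. Enzyme at 20 nM was preincubated 15 min with test compounds; peptide 500 nM and SAM 20 uM then reacted for 2 h.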
HP1b binding inh: inhibitors of HP1-beta chromodomain binding to methylated histone tails; P83916; AlphaScreen HP1-beta / biotin-H3K9me3 peptide binding; Potency, µM (highest dose often 114 µM), for inactives: top-dose activity change, negative = inhibition, actives largely listed as inhibitors; 390,000 compounds, 0.56% hits; AID 540317; note: nearly all actives have a fitted effect of over 70% in size
Target sequence (P83916 whole entry, looked up): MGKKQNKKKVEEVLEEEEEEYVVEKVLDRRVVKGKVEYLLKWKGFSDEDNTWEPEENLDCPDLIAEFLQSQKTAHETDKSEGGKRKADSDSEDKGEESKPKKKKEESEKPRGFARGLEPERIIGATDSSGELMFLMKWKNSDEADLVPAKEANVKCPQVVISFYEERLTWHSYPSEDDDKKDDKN
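AlphaScreen: HP1-beta (50 nM) preformed 30 min with biotin-H3(1-18)K9me3 peptide (50 nM) in PBS pH 7.4, 0.01% Tween-20. Compound added for 30 min at RT, then streptavidin donor/nickel chelate acceptor beads (10 ug/mL) for 30 min.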
Sfp PPTase inh: blocks B. subtilis Sfp PPTase activity; Q9F4F7; Biochemical Sfp PPTase activity, qHTS; Potency, µM, inactives show largest response in the series, negative = inhibition, usual class: inhibitors; 310,000 compounds, 3.5% hits;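 note: the enzyme is Sfp with the accession as filed and its product quenches rhodamine fluorescence; 0% = enzyme reaction without inhibitor and -100% = no enzyme wells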
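Sfp 15 nM + cpd, 15 min RT; start w/ rhodamine-CoA 5 uM, BHQ-2-YbbR 12.5 uM (final); 50 mM Hepes pH 7.6, 10 mM MgCl2, 0.01% NP-40, 0.01% BSA; read 525/598 nm at 0 and 30 min.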
L3MBTL1 inh: blocks human L3MBTL1. AID 485360. Potency, µM (titrated, usually from 57.1 µM), for inactives: top-dose activity, negative = inhibition, usual class: inhibitors. 230,000 compounds, 0.66% hits. AlphaScreen L3MBTL1–H3K9me1 peptide binding. Q9Y468; note: % is set by controls: 0 for no effect and ±100 for the full control effect; nearly all actives have a fitted effect of over 60% in size
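Displacement of a biotinylated histone H3(1-15) peptide monomethylated at Lys9 (75 nM) from L3MBTL1 (50 nM) was measured by AlphaScreen after a 30 min room-temperature compound incubation; cefsulodin titration served as intraplate control.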
An asterisk follows results filed as active; ? = inconclusive; · = no result shown; [ ] = remark or other dose. Calls come from the whole dose curve; as a rule, active = well fitted curve in the direction sought with a large enough effect; inconclusive = small, poorly fitted or top-dose-only effect, or another doubt; inactive = no such curve, though single readings can be large; an effect the other way counts as inactive or inconclusive. Potency is the fitted concentration of half-maximal effect.

SMILES	JMJD2A Tudor	BAZ2B inh	G9a inh	HP1b binding inh	Sfp PPTase inh	L3MBTL1 inh
COc1ccc(C(=O)N2N=C(c3cccc(OC)c3)CC2(O)C(F)(F)F)cc1 (stereo not given)	7%	2%	-5%	52%	50µM*	14%
O=S(=O)(c1ccc(Cl)cc1)N1CCN(Cc2ccc(O)c3ncccc23)CC1	56µM*	32µM*	-38%	26%	10%	?
Oc1ccc(/C=N/N2CCOCC2)c(O)c1O	22µM*	·	4µM*	-6%	10µM*	14µM*
CCC(C)NCCOCCOc1ccc(C)cc1OC (stereo not given)	20µM*	?	11µM*	?	-30%	3%
O=C(O)/C=C/C(=O)Nc1ccc(N2CCOCC2)nc1N1CCOCC1	-34%	-22%	8.9µM*	?	10µM*	-9%
Cn1c(N2CCOCC2)c(/C=N/OC(=O)c2cccnc2Cl)c2ccccc21	-17%	-6%	?	48%	22µM*	9%
CCCCn1nnnc1NCc1ccc(N2CCCC2)cc1	?	?	-40%[12.7 µM]	-19%	-20%	-9%
Cc1ccc(NC(=O)Cn2nc(C)n3cccc3c2=O)c(C)c1	-21%	-18%	-39%[59 µM]	44%	·	·
CCOC(=O)c1cc(-c2cccs2)nc2c1c(C)nn2-c1ccccn1	-4%	7%	33%	59%	?	-2%
CCOC(=O)c1c(N)sc(C(=O)N2CCCC(C(N)=O)C2)c1C (stereo not given)	5%	·	·	45%	·	·
Cc1ccccc1NC(=O)Cn1c(CCC(=O)O)ccc1-c1cccs1	-17%	?	-36%	10%	-21%	8%
CC(C)Cn1c(=O)c2sccc2n2c(CCCC(=O)N3CCN(c4ccc(F)cc4)CC3)nnc12	-5%	9%	27%[59 µM]	65%	·	·
O=C(/C=C/c1ccccc1[N+](=O)[O-])c1ccc(F)cc1	-3%	-16%	40µM*	6%	-28%	-9%
CCN(CC)c1ccc(NC(=O)c2cccc(F)c2)c(C)c1	?	-10%[57.1 µM]	28µM*	-17%	9%	-11%
CC1CCCC(NC(=O)COC(=O)Cc2cn3ccsc3n2)C1C (stereo not given)	-21%	2%	50µM*	9%	-13%	-4%
O=C(Nc1cccc(C(F)(F)F)c1)/C(=C\c1ccco1)NC(=O)c1cccs1	-15%	-2%	23%[59 µM]	5%	-12%	3%
CCOc1ccc(OCC(=O)Nc2c(C(=O)Nc3ccc(C)cc3)oc3ccccc23)cc1	-2%	-6%	6%[59 µM]	28%	·	·
CCOC(=O)C1=C(COC(=O)CCOc2ccccc2)NC(=O)NC1C (stereo not given)	100µM*	32%	27%[12.7 µM]	-13%	·	19%
O=C1C=C(N2CCOCC2)C2(CCCCC2)O1	0%	?	45µM*	17%	-7%	?
CCc1ccc(C(=O)NNc2ccc(Cl)cc2)cc1	-26%	?	10µM*	78%	14%	3%
Cc1ccc(C)c(N(CC(=O)NCCSCc2ccco2)S(C)(=O)=O)c1	-35%	?	?	13%	20µM*	-23%
Cc1ccc(NCc2n[nH]c(=S)n2-c2ccccc2)c(C)c1	56µM*	?	4µM*	1%	11%	·
C(=NN=C1c2ccccc2-c2ccccc21)c1c[nH]c2ccccc12	22µM*	·	·	?	·	·
Cc1ccc(S(=O)(=O)N/N=C/c2ccc(C#N)cc2)cc1	-17%	-25%	2.2µM*	18%	18%	·
Fc1ccccc1C1c2cccn2CCN1C(=S)Nc1cccc(Br)c1 (stereo not given)	-1%	?	?	20%	-15%	·
SMILES	JMJD2A Tudor	BAZ2B inh	G9a inh	HP1b binding inh	Sfp PPTase inh	L3MBTL1 inh
CCN1CCCC1CNC(=O)c1cc(OC)c(OC)c(OC)c1 (stereo not given)	5%	11%	-5%[59 µM]	29%	13%	·
COc1ccc(NC2=Nc3cccc4cccc2c34)cc1	45µM*	35µM*	?	?	-20%	?
Cc1ccc(C)c(NC(=O)N2CCN(C(=O)c3nsc4ccccc34)CC2)c1	2%	3%	2%[59 µM]	24%[57 µM]	·	·
COC(=O)c1scc(C)c1NC(=O)c1ccc(Cl)cc1	3%	8%	15%[0.501 µM]	8%	16%	·
O=C(N/N=C\c1ccc(Cl)cc1)c1sccc1-n1cccc1	-12%	3%	-13%	26%	17%	3%
O=c1cc(-c2ccccc2)n2c(SCc3c(F)cccc3Cl)nnc2[nH]1	-7%	0%	-1%[59 µM]	9%	·	·
Cc1nnc(NS(=O)(=O)c2ccc(N=Nc3ccc(N)nc3N)cc2)s1	50µM*	·	·	?	·	·
Cc1ccc(CSCC2Nc3ccc(C(=O)N4CCN(c5cccc(C)c5)C(C)C4)cc3NC2=O)cc1 (stereo not given)	·	-30%[57.1 µM]	7.1µM*	·	50µM*	·
Cc1ccc(-c2nc(C(=O)NC3CCCCCC3)no2)cc1	16µM*	·	·	46%	·	·
Cc1ccc(CSC2=Nc3ccccc3C3=NC(CC(=O)NC4CCCCC4)C(=O)N23)cc1 (stereo not given)	-12%	-2%	3%[59 µM]	25%	·	·
Cc1ccc(NC(=O)Nc2nnc(SCC(=O)N3CCCCC3)s2)cc1	-15%	-2%	14%[59 µM]	43%	·	·
Cc1ccc(C)c(NC(=O)CCc2nc3cccnc3n2Cc2cccs2)c1	-18%	-20%	3%[59 µM]	22%	·	·
O=[N+]([O-])c1ccc(O)c2cccnc12	-20%	?	?	?	-3%	·
CN(C)c1ccc(-c2noc(C3CCN(S(=O)(=O)c4cccc(Cl)c4)CC3)n2)cc1	?	?	?	2%	13%	·
COc1cc(Br)c(Br)cc1N	-10%	-14%	25%[59 µM]	37%	11%	3.5µM*
CCOC(=O)CC(=O)CSc1nc2c(cc1C#N)CCCCC2	50µM*	4%	7.9µM*	74%	?	-14%
O=C(OCC#CCSc1nnc(-c2cccc3ccccc23)o1)C1CC1	71%	·	·	·	·	·
COc1ccc2c(c1)CC(C(=O)NCCN1CCN(c3cccc(C)c3C)CC1)CO2 (stereo not given)	-14%	-20%	0%[59 µM]	10%[57 µM]	·	·
